Source: PubChem
M1 PAM – positive allosteric modulators of human M1 muscarinic receptor; 360,000 tested, 0.088% active; CHO-K1 hM1, Fluo-8 calcium fluorescence, ACh EC20; 0% = ACh EC20, 100% = maximal ACh; AID 588819; activation, % at 3 µM; P11229; in the data active = activation above about 19%, passing the limit was not always enough
Target sequence (P11229 whole entry, looked up): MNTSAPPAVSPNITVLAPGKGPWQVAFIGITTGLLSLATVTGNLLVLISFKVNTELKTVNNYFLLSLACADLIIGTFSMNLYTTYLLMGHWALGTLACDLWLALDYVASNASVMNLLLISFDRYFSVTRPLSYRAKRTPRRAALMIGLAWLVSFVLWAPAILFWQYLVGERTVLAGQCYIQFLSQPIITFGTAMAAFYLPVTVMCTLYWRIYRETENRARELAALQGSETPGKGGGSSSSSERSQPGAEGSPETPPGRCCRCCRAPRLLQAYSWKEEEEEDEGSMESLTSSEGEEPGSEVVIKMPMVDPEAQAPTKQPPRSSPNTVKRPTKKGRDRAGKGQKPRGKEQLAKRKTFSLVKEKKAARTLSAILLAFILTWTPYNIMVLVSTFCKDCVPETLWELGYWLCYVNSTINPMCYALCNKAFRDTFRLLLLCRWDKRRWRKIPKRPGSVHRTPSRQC
CHRM1 agonist – agonists of human M1 muscarinic receptor. P11229. activation, % at 3 µM. 360,000 tested, 0.33% active. AID 588814. CHO-K1 hM1, Fluo-8 calcium fluorescence, agonist mode; 0% DMSO, 100% acetylcholine EC100;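 active = activation above the run's mean compound activation plus 3 SD, cut at about 16% in these data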;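 also: peak over basal fluorescence ratio within a 140 s kinetic read after compound addition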
M1 PAM parental – counter-screen for M1 PAMs: effect in parental CHO-K1 cells | ATP EC20, Fluo-8 calcium fluorescence; 0% at ATP EC20, 100% at ATP max | activation, % at 3 µM | 360,000 tested, 0.02% active;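 active = activation above the run cutoff, the mean activation of all test compounds plus 3 SD, cut at about 40% in these data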;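 also: peak over basal fluorescence ratio in a 140 s read after ATP addition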
M1 antag – antagonists of human M1 muscarinic receptor | CHO-K1 hM1, Fluo-8 calcium fluorescence, ACh EC80 antagonist | inhibition, % at 3 µM | 360,000 tested, 1.3% active;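 active = percent inhibition above its own plate's cutoff, namely the mean of that plate's compound wells plus 3 SD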;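 also: peak over basal fluorescence ratio during 140 s after agonist addition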
CHO-K1 Ca antag – M1 antagonist counterscreen hit in parental CHO-K1 cells; ATP-induced calcium, Fluo-8 fluorescence; inhibition, % at 3 µM; 360,000 tested, 0.6% active;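 active = inhibition above a per-plate cutoff, the plate's mean sample inhibition plus 3 SD, cut at about 24% in these data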
CHO-K1 Ca ag – counter-screen for M1 agonists: effect in parental CHO-K1 cells; 360,000 tested, 0.48% active; activation, % at 3 µM; Fluo-8 calcium fluorescence; scaled to maximal ATP response, vehicle zero; in the data active = activation above about 15%;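 also: untransfected CHO-K1 host cells lacking M1 receptor as counterscreen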
Each line names hits and unclear results; the compound was inactive in the other large screens. Shown are actives, neighbours in structure and some others; about 2.3% of the full set was active somewhere.

CCc1ccc(CNC(=O)c2ccc3nc(C4CCCCC4)oc3c2)nc1	none
CCOC(=O)c1ccc(NC(=S)NC2CC(C)(C)NC(C)(C)C2)cc1	CHRM1 agonist 42
CCN(CC)c1ccc(/C=N/n2c(-c3ccccc3Br)n[nH]c2=S)cc1	M1 antag 81
C=CCc1ccccc1OCCNCCCOC	CHO-K1 Ca antag 24
CCOc1ccc(NC(=O)CN2C(=O)NC(CCc3ccccc3)C2=O)cc1OCC (stereo unspecified)	none
Cc1ccc(NC(=O)COC(=O)CCCC2=NS(=O)(=O)c3ccccc3N2)cc1C	none
C(C#CCCCCCCCCC[n+]1ccccc1)#CCCCCCCCCC[n+]1ccccc1	M1 antag 98.4
CC1=C(C(=O)OC2CCCC(C)C2)C(c2ccccc2)NC(=O)N1 (stereo unspecified)	none
CCNc1nc(NC(C)C)nc(N(C#N)Cc2ccccc2)n1	CHO-K1 Ca ag 15.7
N#CC(C#N)=C1C=C2C=C(N3CCCCCC3)CCC2CC1 (stereo unspecified)	CHRM1 agonist active, M1 antag 101.7, CHO-K1 Ca antag 101.7, CHO-K1 Ca ag 939.4
O=C(CN1C(=O)CC(c2ccco2)Sc2ccccc21)Nc1ccc2c(c1)OCCO2 (stereo unspecified)	M1 antag 37.7
OCC1(Cc2ccccc2)CCN(C2CCN(c3ccccc3F)CC2)CC1	M1 antag 35
CC1(CO)CCCC1NCCNC1CCCC1(C)CO (stereo unspecified)	none
O=c1c2cc(F)ccc2sn1-c1ccccc1Cl	none
Cc1ccc(NC(=O)C2(C)CCCN(C(C)C)C2)cc1C (stereo unspecified)	none
COc1ccc(NC(=O)C(Sc2ccccc2)c2ccccc2)c(OC)c1 (stereo unspecified)	M1 PAM parental 43
O=C(Nc1ccc(OC(F)(F)F)cc1)N1CCN(c2ccnc3cc(Cl)ccc23)CC1	CHO-K1 Ca antag 27
CN1CCN(c2ncnc3c2ncn3[C@H]2CN(Cc3ccco3)C[C@@H](CO)O2)CC1	none
OC1c2cc(Br)ccc2N=C2CCCCCN21 (stereo unspecified)	M1 antag 78.5
O=C(N/N=C\c1ccc([N+](=O)[O-])s1)C1COc2ccccc2O1 (stereo unspecified)	CHO-K1 Ca antag 65
Cc1cc(NC(=O)COc2ccc(Cl)cc2Cl)n(-c2ccccc2)n1	none
O=S(=O)(c1ccc(NC(=S)NCc2cccnc2)cc1)N1CCCCC1	M1 antag 44
CCCn1ncc(CN2CCCC(C(=O)c3cccc(OC(C)C)c3)C2)c1C (stereo unspecified)	M1 antag 99
COCCNc1nc(NCc2cccc(OC)c2)c2sc(-c3ccccc3)cc2n1	none
Cc1sc(NC(=O)C2CC=CCC2C(=O)O)c(C(=O)OC(C)C)c1C (stereo unspecified)	none
Cc1cc(C)nc(N2CCN(C(=O)CCC(=O)Nc3nnc(C(C)C)s3)CC2)n1	none
CCOC(=O)Cn1nc(C)c(NC(=O)COc2ccc(C)c(C)c2)c1C	none
Cc1cccc(NC(=O)C2(c3ccc([N+](=O)[O-])cc3)CCCC2)c1	CHO-K1 Ca ag 19.4
O=C1c2cc(S(=O)(=O)N(CCO)CCO)ccc2-c2ccc(S(=O)(=O)N(CCO)CCO)cc21	CHO-K1 Ca ag 16
S=C(Nc1cccc2ccccc12)NN1CCCCCC1	M1 antag 41
CCOC(=O)c1sc(NC(=O)c2cccs2)cc1C	none
COc1ccc(-n2ncc3c(=O)n(Cc4c(F)cccc4Cl)cnc32)cc1	none
Cn1nc(C(F)(F)F)c(-c2cccc(C(F)(F)F)c2)c1NC(=O)c1ccco1	none
Clc1ccc(SCCOCCN2CCCCC2)cc1	M1 antag 28
Cn1c(=O)c(NCCO)c2c3c(cccc31)C(=O)c1ccccc1-2	CHRM1 agonist 70, CHO-K1 Ca ag 34
O=C(O)c1cccc2c1/C(=N/O)c1ccccc1-2	M1 PAM 29
O=C(CCCc1nc(-c2ccc(Cl)cc2)no1)NC1CCCC1	M1 antag 37, CHO-K1 Ca ag 17
COc1ccc2c(c1OC)C(=O)N1c3ccccc3C(=O)N(c3ccccc3F)C21 (stereo unspecified)	M1 antag 39
COc1ccc(-n2nnnc2CNC(=O)C2CC(=O)N(c3ccc(F)cc3)C2)cc1 (stereo unspecified)	CHO-K1 Ca antag 28
O=C(Nc1ccn(CCCN2CCN(c3ccccc3)CC2)c(=O)n1)OCc1ccccc1	none
c1ccc2sc(-n3cc(C4CCCCC4)nn3)nc2c1	none (no result: M1 PAM, CHRM1 agonist, M1 antag)
CC(OC(=O)[C@@H]1CCCN1C(=O)c1cccs1)C(=O)Nc1cccc([N+](=O)[O-])c1 (stereo partly specified)	none
Cc1cc(C)n2c(NCc3ccccc3)c(-c3cc4ccccc4o3)nc2n1	none (no result: M1 PAM, CHRM1 agonist, M1 antag)
O=C(NCCN1CCCCC1)c1ccco1	none
CC(=O)N1CCN(C(=O)c2ccc(OC3CCN(CCc4ccccc4)CC3)cc2)CC1	M1 antag 37
COc1cccc(CN2CCCC(C(=O)c3ccc4c(c3)OCO4)C2)c1OC (stereo unspecified)	M1 antag 57
CCOC(=O)C1CCCN(C(=O)Cn2sc3nc(C)cc(C)c3c2=O)C1 (stereo unspecified)	CHRM1 agonist 22
Cc1nc2ccccc2c2c(N)c3ccccc3n12	CHO-K1 Ca ag 17
Cc1ccc(S(=O)(=O)CC2CSc3nc4ccccc4n32)cc1 (stereo unspecified)	CHO-K1 Ca antag 28
O=C(COc1cccnc1[N+](=O)[O-])NCCc1ccccc1	none
CCN(CC)C(=O)C1c2ccccc2Oc2ccccc21	CHRM1 agonist 18, CHO-K1 Ca ag 27
CCc1cccc(NC(=O)CCCSc2nc3ccccc3[nH]2)c1	none
COc1ccc(CC(=O)Nc2cccc(-c3nnc(-c4ccccc4)o3)c2)cc1OC	M1 antag 29
CCC(=O)Nc1ccc(-c2cc3ccccc3oc2=O)cc1	CHO-K1 Ca antag 24.8
CSc1ccc(Cn2nnc(C(=O)NCc3ccccc3)c2N)cc1	CHRM1 agonist 34, CHO-K1 Ca ag 19
O=C(c1ccc2c(c1)OCO2)C1CCCN(Cc2ccccc2OC(F)F)C1 (stereo unspecified)	M1 antag 75
CC(C)(C)C(=O)N1CCN(c2ccnc3cc(Cl)ccc23)CC1	none
COc1ccc2cc(-c3[nH]ncc3CN3CCCN(c4ccccc4)CC3)ccc2c1	none
COc1ccccc1-c1c(C)oc2c(CN3CCCCC3C)c(O)ccc2c1=O (stereo unspecified)	none
CCC(C)N1CC(=O)N2C(c3ccc(OC)cc3OC)c3[nH]c4ccccc4c3C[C@H]2C1=O (stereo partly specified)	none
CN(C)CCN(C)C1CN(Cc2ccccc2)S(=O)(=O)C1 (stereo unspecified)	none
